# Results taken from PubChem BioAssay (NCATS).
# The source made the active and inactive calls. Calls come from the whole dose curve; as a rule, active = well fitted activation curve with a large enough effect; inconclusive = small, poorly fitted or top-dose-only effect; inactive = flat fitted curve, though single readings scatter.
# Assay: Confirmation and Secondary Assay for Modulators of Hemoglobin Beta Chain Splicing at IVS2 654 locus (AID 910);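 note: HeLa cells stably carrying EGFP split by mutant beta-globin IVS2-654 intron; % of control where 0% means no effect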
# Conditions: HeLa EGFP-654 splicing reporter, GFP fluorescence, 48 h; series mostly up to 46.1 µM; activation (splicing correction): at the top concentration
# From the text: NIH Chemical Genomics Center [NCGC] NIH Molecular Libraries Screening Centers Network [MLSCN] MLSCN Grant: 1 X01 MH080684-01 PI Name: Dr. Ryszard Kole NCGC Assay Overview: Modulation of Alternative Splicing as Therapy Abnormal splicing is associated with a number of diseases, including cancer and genetic diseases such as cystic fibrosis, muscular dystrophy and beta-thalassemia. Alteration of disease associated splicing patterns provides a promising target for treatment. […] Mutations in the second intron of the b-globin gene at positions 654 or 705 are clinically relevant and cause mis-splicing which results in an out of frame gene product. […] EGFP-654 HeLa Cells as screen system. HeLa cell lines were stably transfected with a construct in which the EGFP (enhanced green fluorescent protein) cDNA was interrupted by the second intron of the beta-globin gene (IVS2-654). The ISV2 intron contains mutations which cause mis-splicing of EGFP and premature termination of EGFP which results in a nonfluorescent protein product. […] Expression of the transgene was driven by the CMV promoter. We concluded that a low molecular weight compound, which restored correct splicing of intron 2 would also generate functional EGFP protein, resulting in a fluorescent signal. Thus, the HeLa cells that express the EGFP-654 construct can be used for high throughput screening of a chemical library.
# NCGC Assay Protocol Summary: Confirmatory Screening. Freshly thawed HeLa EGFP-654 cells were seeded in 5 ul of optimem media (Invitrogen) containing 2 % fetal calf serum (Hyclone) and 1x penicillin/streptomycin (Invitrogen) at a concentration of 500 cells per well in 1536-well plates. Cells were incubated overnight at 37C in 5% CO2. The next day, cells were treated with DMSO, 500 nM antisense ISV2 654 PNA control oligo, or library compound and allowed to grow at 37C in 5% CO2 for 2 days. The PNA oligo blocked the mutation site in the intron and allowed proper (wild type) splicing to occur, resulting in full length EGFP expression and also allowed for optimization of the assay parameters. Plates were read in the Acumen Explorer (TTP Labtech) using 488 nm laser excitation and 500-520 nm emission PMT filter in a 1 x 8 uM capture mode. Fluorescnet objects ranging in size from 5 to 250 uM were measured and the total peak GFP intensity for each well was used for data analysis. Keywords: Thalassemia, beta-thalassemia, beta-globin, EGFP, ISV2 654, ISV2 705, SSO, PNA, antisense, splicing, MLSMR, MLSCN, NIH Roadmap, qHTS, NCGC
SMILES,activation (splicing correction),Potency
CC(C)NCC(O)c1ccc(O)c(O)c1 (stereo not given),4.55% (inactive),–
COc1ccc2[nH]cc(CCNC(C)=O)c2c1,9.04% (inactive),–
Cn1c(=O)c2c(ncn2C)n(C)c1=O,9.54% (inactive),–
CCc1cccc2c3c([nH]c12)C(CC)(CC(=O)O)OCC3 (stereo not given),-3.3% (inactive),–
CN(C)CCCN1c2ccccc2CCc2ccc(Cl)cc21,-1.34% [at 38.3 µM] (inactive),–
CN1CCC(=C2c3ccccc3CC(=O)c3sccc32)CC1,0.512% (inactive),–
CN(C)C(=O)C(CCN1CCC(O)(c2ccc(Cl)cc2)CC1)(c1ccccc1)c1ccccc1,1.8% (inactive),–
O=C(CCCN1CCC(O)(c2ccc(Cl)cc2)CC1)c1ccc(F)cc1,1.12% (inactive),–
Clc1ccc2c(c1)C(N1CCNCC1)=Nc1ccccc1O2,-3.4% [at 38.3 µM] (inactive),–
CN(C)CCC=C1c2ccccc2C=Cc2ccccc21,1.6% (inactive),–
Nc1c2c(nc3ccccc13)CCCC2,-0.14% [at 38.3 µM] (inactive),–
CN(C)C(=N)N=C(N)N,0.937% (inactive),–
Cn1c(=O)c2[nH]cnc2n(C)c1=O,1.22% (inactive),–
Nc1ccn([C@H]2CC[C@@H](CO)O2)c(=O)n1,1.42% (inactive),–
CN(C)c1nc(N(C)C)nc(N(C)C)n1,2.63% (inactive),–
O=c1c(-c2ccc(O)cc2)coc2cc(O)cc(O)c12,-7.87% (inactive),–
CCCCc1oc2ccccc2c1C(=O)c1cc(I)c(OCCN(CC)CC)c(I)c1,-1.91% [at 38.3 µM] (inactive),–
O=C(c1ccc(F)cc1)C1CCN(CCn2c(=O)[nH]c3ccccc3c2=O)CC1,-0.332% [at 38.3 µM] (inactive),–
O=C(C1CCCCC1)N1CC(=O)N2CCc3ccccc3C2C1 (stereo not given),-1.53% (inactive),–
Cc1cc(C(C)(C)C)c(O)c(C)c1CC1=NCCN1,-3% (inactive),–

SMILES,activation (splicing correction),Potency
OCCN(CCO)c1nc(N2CCCCC2)c2nc(N(CCO)CCO)nc(N3CCCCC3)c2n1,-5.84% (inactive),–
CC1COc2c(N3CCN(C)CC3)c(F)cc3c(=O)c(C(=O)O)cn1c23 (stereo not given),–,inactive
Cn1cnc2c1c(=O)[nH]c(=O)n2C,-0.752% (inactive),–
O=C1c2c(O)ccc(O)c2C(=O)c2c(NCCNCCO)ccc(NCCNCCO)c21,-2.84% (inactive),–
O=c1c(O)c(-c2ccc(O)c(O)c2)oc2cc(O)cc(O)c12,7.7% [at 38.3 µM] (inactive),–
CC(C(=O)O)c1cccc(C(=O)c2ccccc2)c1 (stereo not given),2.18% (inactive),–
CN1C(C(=O)Nc2ccccn2)=C(O)c2ccccc2S1(=O)=O,0.193% (inactive),–
COc1ccc2c(c1)c(CC(=O)O)c(C)n2C(=O)c1ccc(Cl)cc1,-2.18% (inactive),–
CCC1(C)CC(=O)NC1=O (stereo not given),-3.21% (inactive),–
CN1CCN2c3ccccc3Cc3ccccc3C2C1 (stereo not given),1.06% [at 38.3 µM] (inactive),–
COc1ccccc1OCC(O)CN1CCN(CC(=O)Nc2c(C)cccc2C)CC1 (stereo not given),10.4% (inactive),–
CCCNCC(O)COc1ccccc1C(=O)CCc1ccccc1 (stereo not given),0.434% (inactive),–
NC12CC3CC(CC(C3)C1)C2,0.703% (inactive),–
Cc1ccc(C(=O)Nc2ccc(S(=O)(=O)O)c3cc(S(=O)(=O)O)cc(S(=O)(=O)O)c23)cc1NC(=O)c1cccc(NC(=O)Nc2cccc(C(=O)Nc3cc(C(=O)Nc4ccc(S(=O)(=O)O)c5cc(S(=O)(=O)O)cc(S(=O)(=O)O)c45)ccc3C)c2)c1,3.2% [at 38.3 µM] (inactive),–
NS(=O)(=O)c1cc2c(cc1Cl)NCNS2(=O)=O,3.24% (inactive),–
OCCN1CCN(CCCN2c3ccccc3Sc3ccc(C(F)(F)F)cc32)CC1,-6.93% (inactive),–
CC(=O)OCC(CCn1cnc2cnc(N)nc21)COC(C)=O,4.98% (inactive),–
NCCc1cnc[nH]1,-1.26% (inactive),–
CC(C)C(=O)Nc1ccc([N+](=O)[O-])c(C(F)(F)F)c1,2.56% (inactive),–
COC(=O)Nc1nc2ccc(C(=O)c3cccs3)cc2[nH]1,11.1% (inactive),–
